Compounds with a hit are over-represented: about 5.7% of the library has one in this group of screens.
ssDAF12 agonist – S. stercoralis DAF-12 activation, primary screen | HEK293 ssDAF-12/GRIP1 lit1-tk-luc reporter, luminescence; % of 3 µM dafachronic acid response | activation, % at 6.8 µM | 370,000 compounds, 1% hits;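 active = activation above the mean over all tested compounds plus 3 SD, cut at about 0.9% in these data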;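 also: 0% = DMSO-only wells and 100% = 3 µM delta7-dafachronic acid wells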
DAX1 inh-1 – inhibitors of human orphan nuclear receptor DAX1 (NR0B1); P51843; HEK293 Gal4-DAX1 luciferase reporter, luminescence; inhibition, % at 6.75 µM; 340,000 compounds, 0.99% hits;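 active = inhibition above the mean over all tested compounds plus 3 SD, cut at about 4.2% in these data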;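 also: 0% = DAX1-transfected cells with DMSO and 100% = empty-vector control cells with DMSO; inhibition shows as a rise in luminescence from relieved DAX1 repression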
Target sequence (P51843 207-470 limits assumed): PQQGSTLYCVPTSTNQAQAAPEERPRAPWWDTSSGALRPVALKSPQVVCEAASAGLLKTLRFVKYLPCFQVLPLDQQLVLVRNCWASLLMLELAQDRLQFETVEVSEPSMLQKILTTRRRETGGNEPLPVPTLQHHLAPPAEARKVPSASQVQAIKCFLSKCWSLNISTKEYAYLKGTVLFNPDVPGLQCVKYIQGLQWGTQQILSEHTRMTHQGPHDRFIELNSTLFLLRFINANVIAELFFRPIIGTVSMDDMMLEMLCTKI
DAX1 inh-2 – DAX1 (NR0B1) inhibition, primary screen; 370,000 compounds, 1.1% hits; HEK293T StAR-luciferase reporter, SF-1/DAX-1 repression relief; AID 652010; inhibition, % at 6.8 µM;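 active = inhibition above the mean over all tested compounds plus 3 SD, cut at about 3.6% in these data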;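 also: 0% = DAX-1 cells with DMSO and 100% = cells lacking DAX-1 with DMSO; higher inhibition means more luminescence from relief of DAX-1 repression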
AHR act – activators of human aryl hydrocarbon receptor. P35869. AHR-responsive luciferase reporter cells, luminescence. activation, % at 5 µM. 320,000 compounds, 2.5% hits; in the data active = activation above about 47%;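 also: 0% = vehicle wells and 100% = reference agonist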
hcDAF12 agonist – activates DAF-12 receptor from parasite H. contortus; HEK293 hcDAF-12 lit1-tk-luc reporter, luminescence; 0% DMSO, 100% Δ7-dafachronic acid; activation, % at 6.8 µM; 370,000 compounds, 1.4% hits;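 active = activation above the mean of all tested compounds plus 3 SD, cut at about 5.5% in these data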;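 also: 100% = response to 3 µM Δ7-dafachronic acid high control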
hgDAF-12 ag – agonists of H. glycines DAF-12 nuclear receptor; 370,000 compounds, 1.8% hits; activation, % at 6.8 µM; HEK293 GAL4-hgDAF12 UAS-luciferase reporter, agonist luminescence; normalized to butyrate control; AID 687014;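 active = activation above a cutoff set at the mean of all screened compounds plus 3 SD, cut at about 10% in these data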;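 also: 0% = DMSO wells and 100% = sodium butyrate wells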
AHR act cf – human AHR activation, confirmation; human cells, AHR-responsive luciferase reporter, luminescence; activation, % at 9 µM; AID 2845; 2,300 compounds, 87% hits; shares compounds with AHR act; in the data active = activation above about 49%;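 also: HepG2 hepatoma cells carrying a DRE-driven firefly luciferase reporter; 0% = vehicle wells and 100% = reference agonist wells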
PXR counter – activates human PXR in AHR activator counter-screen. 2,300 compounds, 88% hits. shares compounds with AHR act. activation, % at 11.6 µM. cell-based PXR reporter, luciferase luminescence; in the data active = activation above about 11%;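 also: human hepatoma DPX-2 cells expressing full-length human PXR; 0% = DMSO and 100% = reference agonist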
Target sequence (O75469 whole entry, looked up): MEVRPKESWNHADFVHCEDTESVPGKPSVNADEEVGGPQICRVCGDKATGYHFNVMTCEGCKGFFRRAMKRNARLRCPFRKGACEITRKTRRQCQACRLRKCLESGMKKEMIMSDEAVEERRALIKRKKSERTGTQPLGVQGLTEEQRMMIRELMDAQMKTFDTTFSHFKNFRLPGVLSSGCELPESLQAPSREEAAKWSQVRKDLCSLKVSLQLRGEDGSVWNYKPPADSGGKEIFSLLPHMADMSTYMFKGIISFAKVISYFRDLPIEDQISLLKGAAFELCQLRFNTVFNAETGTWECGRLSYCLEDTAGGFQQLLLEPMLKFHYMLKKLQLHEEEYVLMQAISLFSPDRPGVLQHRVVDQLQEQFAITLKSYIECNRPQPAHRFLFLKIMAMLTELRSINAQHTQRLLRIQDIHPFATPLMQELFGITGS
* hit, by the source's call; . = not tested or not shown.

SMILES | ssDAF12 agonist | DAX1 inh-1 | DAX1 inh-2 | AHR act | hcDAF12 agonist | hgDAF-12 ag | AHR act cf | PXR counter
CC(=O)Nc1cc(C)nn1-c1nc2ccccc2s1 | 0 | 0 | -1 | 46 | 4 | 6 | . | .
COc1ccc(-c2sc3cc4c(cc3c2C#Cc2cncn2C)OCO4)cc1 | -1 | 0 | -1 | 82* | 0 | -2 | 103* | 15*
CCOC(=O)N1CCN(C(=O)CN2C(=O)c3ccccc3S2(=O)=O)CC1 | -1 | 3 | 0 | -1 | 2 | 1 | . | .
COc1cccc(-c2nnc(SCC3CNC(=O)O3)n2-c2ccc(Cl)cc2)c1 (stereo not drawn) | -1 | 0 | 0 | 1 | -1 | 0 | . | .
COc1ccccc1NC(=O)CCS(=O)(=O)c1ccc2c(c1)NC(=O)C(C)S2 (stereo not drawn) | . | 0 | . | 4 | . | . | . | .
O=C(Nc1ccc(OC(F)(F)F)cc1)c1ccc2nc[nH]c2c1 | -1 | 1 | 0 | 96* | 0 | 4 | 137* | 12*
COCCNC(=O)C1(C)CCCN(C(=O)c2ccc(C)c(F)c2)C1 (stereo not drawn) | -1 | . | 1 | . | 0 | -1 | . | .
Cc1ccn2c(NC(=O)c3ccccc3)c(-c3ccccc3)nc2c1 | -1 | 0 | 0 | 8 | 0 | -1 | . | .
CCOC(=O)c1sc(Nc2nc3c(OC)cccc3s2)cc1C | 0 | -1 | 1 | 108* | 2 | 1 | 88* | 61*
S=C(Nc1ccc(Cl)cc1)c1nc2ccccc2s1 | 0 | 1 | 1 | 130* | 2 | 2 | 112* | 13*
COc1ccc(CCN2Cc3c(N)cccc3C2=O)cc1OC | -1 | 1 | 1 | 83* | 1 | -1 | 1 | 12*
Cc1sc(=NC(=O)c2ccco2)n(C)c1-c1ccc(F)cc1 | 0 | 0 | 2 | -2 | 5 | 10 | . | .
O=C(O)c1ccc(N/C(=N\S(=O)(=O)c2ccc(Cl)cc2)c2ccccc2)cc1 | -1 | 0 | 0 | 0 | 1 | -4 | . | .
COCCCNC(=O)c1sc2ncnc(N3CCc4ccccc4C3)c2c1C | -1 | 1 | 0 | 100* | -1 | 1 | 82* | 20*
O=C(Cn1cc2c(n1)CCCCC2)N1CCc2ccccc2C1 | -1 | 0 | 0 | 0 | -1 | 0 | . | .
CS(=O)(=O)N1CCn2c1nc1ccccc12 | -1 | 0 | 0 | 0 | 0 | 2 | . | .
CC(=O)c1cccc(NC(=O)c2sc3nc4n(c(=O)c3c2C)CCCCC4)c1 | -1 | -2 | 0 | -5 | -1 | -2 | . | .
CC/C(=N\NC(=O)c1c[nH]c2ccccc12)c1cccs1 | 0 | 2 | 1 | 83* | 2 | 6 | 151* | 55*
CN1CCN(C(=O)c2ccc(-n3cccc3)cc2)CC1 | 0 | 0 | 0 | 1 | -2 | 0 | . | .
COc1ccccc1OCc1nc(C#N)c(N2CC(C)CC(C)C2)o1 (stereo not drawn) | -2 | 1 | 0 | 91* | 0 | -2 | 86* | 86*
O=C(N/N=C/c1ccc([N+](=O)[O-])o1)c1cc(-c2ccc(-c3ccccc3)cc2)nc2ccccc12 | -1 | -2 | 0 | 128* | 2 | 1 | 43 | 25*
Cc1ccc(Nc2nc(-c3ccc(C)cc3)c(CC(=O)O)s2)cc1 | -1 | 0 | 0 | 85* | 4 | 6 | 9 | 8
O=C(Nc1ccc2c(c1)OCCO2)c1ccccc1 | . | 0 | . | 3 | . | . | . | .
COc1cc(-c2nc(-c3ccccc3)c(-c3ccc(F)cc3)[nH]2)cc2c1OCO2 | -2 | 0 | -1 | 116* | -3 | 2 | 84* | 66*
C(=N\Nc1nc(Nc2ccccc2)nc(Nc2ccccc2)n1)/c1ccncc1 | -1 | 0 | 0 | 28 | 0 | -4 | . | .
SMILES | ssDAF12 agonist | DAX1 inh-1 | DAX1 inh-2 | AHR act | hcDAF12 agonist | hgDAF-12 ag | AHR act cf | PXR counter
Cc1ccc(NC(=S)c2nc3ccccc3s2)cc1 | -1 | 2 | -1 | 82* | 2 | -1 | 58* | 18*
Cc1cc(NC(=O)CSc2nc3c([nH]c4ccccc43)c(=O)n2-c2ccccc2F)no1 | 0 | 0 | 0 | 90* | 2 | -1 | 70* | 164*
Nc1ccc(Sc2cnn(-c3ccccc3)c(=O)c2Cl)cc1 | 0 | 1 | -1 | 6 | 1 | 2 | . | .
CCCCn1c(=N)n(CC(=O)c2ccc(OC)cc2)c2ccccc21 | -1 | . | 0 | 28 | 0 | 0 | . | .
Cc1cccc(C)c1OCCN1CCCC1 | 0 | 1 | 0 | 95* | -2 | -1 | 3 | 11*
O=C1C=C(c2cccc(Br)c2)C[C@@H](c2ccc3c(c2)OCO3)C1 | -1 | 0 | 0 | 86* | 1 | 0 | 83* | 33*
CCN1CCc2nc3ccccc3c(C(=O)Nc3ccc(F)cc3)c2C1 | 0 | 0 | 0 | 94* | 1 | -2 | 63* | 26*
O=C(CNC(=O)c1ccccc1F)NNC(=O)c1ccccc1O | -1 | -1 | 0 | 15 | -1 | 1 | . | .
COc1ccc(-c2csc(Nc3cccnc3)n2)cc1OC | -1 | -1 | -1 | -18 | -2 | 1 | . | .
CC1=NN(C(N)=S)C(=O)C1N=Nc1cccc(Cl)c1C (stereo not drawn) | 1 | 1 | 0 | 138* | 5 | 2 | 139* | 16*
O=c1[nH]c(SCc2ccccc2Cl)nc2c1cnn2-c1ccccc1 | -1 | 0 | 0 | 117* | 0 | 1 | 77* | 105*
COc1ccc(CCNC(=O)CC2Oc3ccc(Cl)cc3NC2=O)cc1OC (stereo not drawn) | -1 | 1 | 0 | 98* | -1 | -1 | 3 | 46*
O=C(NCc1ccccc1F)C1CCCN(c2cnccn2)C1 (stereo not drawn) | -2 | 1 | 1 | 24 | 1 | 0 | . | .
CC(=O)Nc1ccc(S(=O)(=O)N2CCCC2C(=O)Nc2ccc3c(c2)OCCO3)cc1 (stereo not drawn) | -1 | 1 | -1 | 5 | -1 | 3 | . | .
Cc1cccc(NCC(=O)N/N=C/c2cccc(Br)c2)c1 | -1 | 0 | 0 | 14 | 2 | -2 | . | .
CC(=O)c1ccc2noc(-c3ccc(Cl)cc3)c2c1 | -1 | 0 | 0 | 4 | 2 | 0 | . | .
CCN1C(=O)/C(=C/C=C2/Sc3ccccc3N2CCO)SC1=S | -1 | 0 | 2 | 16 | 0 | -1 | . | .
Cc1ccccc1-c1nc(-c2cccnc2)no1 | 1 | 2 | 0 | 107* | 6.1* | 10* | 105* | .
Oc1ccc(-c2csc(Nc3ccccn3)n2)c(O)c1 | 1 | 4.6* | 1 | 169* | 4 | 9 | 103* | 15*
Oc1cccc2ccc(/C=C/c3ccccc3Br)nc12 | 0 | 3 | 0 | 28 | 2 | 6 | . | .

Compound activity (PubChem BioAssay)
